# Calls of active or inactive are those of the source.
# Tests used:
# [1] = optical density shifts of acrAB sulA E. coli – strain DRC41, OD650, 48 h, E. coli filamentation inducer project, primary screen (AID 1152); conditions: higher = more signal, called active from +8 up or from −8 down;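 note: E. coli MC1000 strain DRC41 lacking acrAB efflux pump and sulA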
# [2] = probe aLefty1 binding on compound microarray – biochemical, small-molecule microarray, 635/667 nm fluorescence, primary screen (AID 1153); conditions: higher = more signal;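 note: score merges spot fluorescence with signal-to-noise ratio from the scanned slide images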
# [3] = plasmodial surface anion channel blockers, osmotic lysis – cell-based, P. falciparum Indochina, OD700, 1 h, primary screen (AID 1154); conditions: P. falciparum Indochina infected RBC osmotic lysis, higher = more signal, called active from +8 up or from −8 down
# [4] = plasmodial surface anion channel blockers, osmotic lysis – cell-based, P. falciparum Indochina, OD700, 2 h, primary screen (AID 1155);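 note: lysis reports solute entry through the parasite surface anion channel PSAC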; conditions: P. falciparum Indochina infected erythrocytes, higher = more signal, called active from +8 up or from −8 down
# [5] = changes in parasitized red cell lysis, either direction – P. falciparum Indochina, OD700, 3 h, PSAC antagonist project, primary screen (AID 1156); conditions: P. falciparum-infected erythrocytes, osmotic lysis, higher = more signal, called active from +8 up or from −8 down
# [6] = plasmodial surface anion channel blockers, osmotic lysis – cell-based, P. falciparum Indochina, OD700, 18 h, primary screen (AID 1157); conditions: P. falciparum Indochina infected erythrocytes, osmotic lysis OD700, 18 h; higher = more signal, called active from +8 up or from −8 down
# [7] = S6 kinase pathway phospho-S6 level changes – cell-based, A549, cytoblot, luminescence, serum-stimulated, primary screen (AID 1158); conditions: 5 h, higher = more signal;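 note: serum-stimulated A549 lung adenocarcinoma cells; signal is phosphorylated S6 detected by cytoblot immunostaining with HRP secondary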
# [8] = biological target: NADPH oxidase 2 (Homo sapiens) (UniProt P04839); test: compounds shifting NOX2 Amplex Red fluorescence – cell-based, HEK293-NOX2, PMA-stimulated, NOX inhibitor project, primary screen (AID 1159); conditions: 45 min, higher = more signal, called active from +8 up or from −8 down; note: test concentration not given here
# Chain of NADPH oxidase 2 (Homo sapiens) (P04839 whole entry, looked up): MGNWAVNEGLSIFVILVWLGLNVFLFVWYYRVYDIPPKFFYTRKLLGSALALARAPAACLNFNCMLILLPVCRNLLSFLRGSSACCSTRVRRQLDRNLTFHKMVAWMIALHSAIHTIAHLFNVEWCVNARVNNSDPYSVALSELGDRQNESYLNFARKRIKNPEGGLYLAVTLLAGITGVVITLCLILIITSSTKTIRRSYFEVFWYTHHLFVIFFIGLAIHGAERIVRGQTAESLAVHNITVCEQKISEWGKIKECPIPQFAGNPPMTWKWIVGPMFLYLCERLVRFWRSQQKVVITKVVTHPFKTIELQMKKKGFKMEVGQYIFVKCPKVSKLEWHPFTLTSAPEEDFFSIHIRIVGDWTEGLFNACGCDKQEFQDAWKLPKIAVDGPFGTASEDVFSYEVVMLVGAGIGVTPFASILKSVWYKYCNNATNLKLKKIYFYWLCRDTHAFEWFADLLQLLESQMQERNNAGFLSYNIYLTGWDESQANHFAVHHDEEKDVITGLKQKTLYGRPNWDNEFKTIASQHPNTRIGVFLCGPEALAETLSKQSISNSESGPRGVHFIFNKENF
# [9] = biological target: NADPH oxidase 4 (Homo sapiens) (UniProt Q9NPH5); test: compounds shifting NOX4 Amplex Red fluorescence – cell-based, HEK293-NOX4, tetracycline-induced, NOX inhibitor project, primary screen (AID 1160); conditions: HEK293-NOX4, Amplex Red H2O2 fluorescence, 45 min; higher = more signal, called active from +8 up or from −8 down
# Chain of NADPH oxidase 4 (Homo sapiens) (Q9NPH5 whole entry, looked up): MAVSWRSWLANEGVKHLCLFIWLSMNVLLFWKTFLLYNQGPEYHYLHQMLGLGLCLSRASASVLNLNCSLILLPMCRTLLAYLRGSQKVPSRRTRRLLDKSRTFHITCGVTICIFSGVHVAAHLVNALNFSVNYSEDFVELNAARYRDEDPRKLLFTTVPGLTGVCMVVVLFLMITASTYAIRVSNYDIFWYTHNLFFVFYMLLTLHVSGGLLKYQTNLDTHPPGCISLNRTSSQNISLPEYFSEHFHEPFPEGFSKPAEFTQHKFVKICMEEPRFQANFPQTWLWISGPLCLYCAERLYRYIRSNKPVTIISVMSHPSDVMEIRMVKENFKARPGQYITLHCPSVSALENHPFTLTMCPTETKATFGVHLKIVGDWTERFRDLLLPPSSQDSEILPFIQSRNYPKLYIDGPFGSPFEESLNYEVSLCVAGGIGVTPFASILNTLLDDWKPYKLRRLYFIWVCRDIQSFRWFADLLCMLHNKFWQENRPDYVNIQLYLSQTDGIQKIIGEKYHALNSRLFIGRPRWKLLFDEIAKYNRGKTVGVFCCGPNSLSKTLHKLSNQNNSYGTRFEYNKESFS
# [10] = biological target: NADPH oxidase 5 (Homo sapiens) (UniProt Q96PH1); test: compounds shifting NOX5 Amplex Red fluorescence – cell-based, HEK293-NOX5, NOX inhibitor project, primary screen (AID 1161); conditions: HEK293-NOX5, ionomycin, 45 min, higher = more signal
# Chain of NADPH oxidase 5 (Homo sapiens) (Q96PH1 whole entry, looked up): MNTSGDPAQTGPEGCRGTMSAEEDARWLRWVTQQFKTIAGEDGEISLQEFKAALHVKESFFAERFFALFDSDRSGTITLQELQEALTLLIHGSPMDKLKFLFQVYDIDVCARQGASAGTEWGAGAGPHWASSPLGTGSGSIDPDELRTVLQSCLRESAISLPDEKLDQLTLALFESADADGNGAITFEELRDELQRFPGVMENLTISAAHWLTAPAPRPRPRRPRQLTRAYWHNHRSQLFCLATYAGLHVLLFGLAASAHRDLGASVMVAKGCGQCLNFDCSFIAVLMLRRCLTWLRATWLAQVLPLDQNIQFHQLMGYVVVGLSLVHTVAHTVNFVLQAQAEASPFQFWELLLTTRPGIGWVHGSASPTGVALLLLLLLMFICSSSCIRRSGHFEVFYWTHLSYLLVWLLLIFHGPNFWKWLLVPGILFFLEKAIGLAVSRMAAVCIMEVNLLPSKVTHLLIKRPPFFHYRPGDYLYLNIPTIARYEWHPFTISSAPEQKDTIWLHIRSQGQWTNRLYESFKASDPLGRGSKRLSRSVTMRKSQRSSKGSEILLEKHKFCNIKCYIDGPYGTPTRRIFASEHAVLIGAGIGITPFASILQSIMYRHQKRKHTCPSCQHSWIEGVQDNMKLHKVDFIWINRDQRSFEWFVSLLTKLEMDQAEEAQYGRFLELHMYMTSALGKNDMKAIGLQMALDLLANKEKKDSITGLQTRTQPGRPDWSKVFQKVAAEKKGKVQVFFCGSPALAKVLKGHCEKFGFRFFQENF
Compound,z-score [1],composite z-score [2],z-score [3],z-score [4],z-score [5],z-score [6],z-score [7],z-score [8],z-score [9],z-score [10]
COc1ccc(CCNC(=O)[C@@H]2c3ccccc3C(=O)N(Cc3ccccc3Cl)[C@H]2c2ccc(CO)cc2)cc1,-0.497 (inactive),-0.0999,3.59 (inactive),0.474 (inactive),0.209 (inactive),-0.11 (inactive),-0.144,-3.49 (inactive),0.151 (inactive),-2.46
C=C(CCCC)C(=O)CC[C@@H](OC(=O)c1ccccc1-c1ccccc1C(=O)O)c1ccc(OCCO)cc1,-0.181 (inactive),-0.23,17.2 (active),1.73 (inactive),1.15 (inactive),0.602 (inactive),0.276,2.45 (inactive),0.216 (inactive),-0.936
COC(=O)[C@@]1(Cc2ccc(F)cc2)[C@H]2c3cc(C(=O)N(C)C)n(Cc4ccccc4)c3C[C@H]2CN1C(=O)c1ccccc1,-1.39 (inactive),0.342,2.6 (inactive),0.672 (inactive),0.657 (inactive),1.23 (inactive),-0.231,1.01 (inactive),0.734 (inactive),1.89
CCOC(=O)C1=CC[C@@H](c2ccccc2)N(S(=O)(=O)c2ccc(C)cc2)[C@H]1c1ccccc1C,-0.36 (inactive),0.589,1.57 (inactive),0.678 (inactive),-0.569 (inactive),0.879 (inactive),-0.102,0.515 (inactive),0.226 (inactive),0.963
O=C1c2ccccc2[C@](Cc2ccccc2I)(C(=O)NCC(F)(F)F)[C@H](c2ccc(CO)cc2)N1Cc1ccccc1Cl,0.193 (inactive),-0.105,4.4 (inactive),0.208 (inactive),1.84 (inactive),0.499 (inactive),0.312,2.69 (inactive),0.566 (inactive),1.05
COC(=O)[C@@]1(Cc2ccc(F)cc2)[C@H]2c3cc(C(=O)N(C)C)n(Cc4ccc(Cl)c(C(F)(F)F)c4)c3C[C@H]2CN1C(=O)c1ccccc1,-1.91 (inactive),1.54,7.17 (inactive),2.13 (inactive),0.512 (inactive),1.72 (inactive),-0.186,0.23 (inactive),-1.2 (inactive),0.627
CCCC[C@H]1OB(O)C[C@H]2C1=C(COC)C[C@H]1C(=O)N(C)C(=O)[C@H]12,-0.971 (inactive),-0.196,0.431 (inactive),0.0082 (inactive),-1.19 (inactive),0.232 (inactive),-0.18,-0.251 (inactive),0.221 (inactive),0.786
COC(=O)[C@H](Cc1ccccc1)N1CC2=C[C@@H](C3CC3)n3c(=O)n(C)c(=O)n3[C@H]2[C@@H]1[C@@H](O)Cc1ccccc1,-1.32 (inactive),0.355,11.5 (active),2.35 (inactive),0.645 (inactive),1.58 (inactive),0.144,-0.813 (inactive),-0.218 (inactive),-1.71
C=C(/C(=C/C[C@H](OC(C)=O)c1ccccc1OCCO)c1cnc2ccccc2c1)C(C)C,-0.564 (inactive),-0.0654,9.77 (active),1.55 (inactive),1.29 (inactive),0.724 (inactive),0.193,-0.353 (inactive),-0.402 (inactive),-1.08
CCCCC(CC)C(O)C1C=CC2C(=O)N(Cc3ccccc3)C(=O)C2N1n1cnnc1 (stereo not given),-1.5 (inactive),0.0903,0.218 (inactive),0.0653 (inactive),0.604 (inactive),0.411 (inactive),-0.908,-0.132 (inactive),-0.476 (inactive),-0.99
COCCOC(=O)N1C(=O)[C@@]2(c3cc(C#CCNC(N)=O)ccc31)[C@H](C(=O)Nc1nc3ccccc3s1)[C@H]1C(=O)O[C@H](c3ccccc3)[C@H](c3ccccc3)N1[C@@H]2c1ccc(OCCO)cc1,-0.537 (inactive),0.729,2.48 (inactive),1.23 (inactive),0.0531 (inactive),0.559 (inactive),-0.0692,1.42 (inactive),1.19 (inactive),1.4
CC(C)C(O)C1C=CC2C(=O)N(c3ccccc3)C(=O)C2N1Nc1ccc([N+](=O)[O-])cc1 (stereo not given),-0.467 (inactive),0.0045,11 (active),1.48 (inactive),0.928 (inactive),0.779 (inactive),-0.326,-0.59 (inactive),-1.82 (inactive),-1.23
C=CCOC(=O)[C@H]1[C@@H]2C(=O)O[C@@H](c3ccccc3)[C@@H](c3ccccc3)N2[C@@H](c2ccc(OCCOC(=O)[C@@H]3C[C@@H]4C(=O)N[C@@H](CC(C)C)C(=O)N4[C@@H]3c3ccc(O)cc3)cc2)[C@]12C(=O)Nc1ccccc12,0.204 (inactive),0.439,3.03 (inactive),1.3 (inactive),4.45 (inactive),1.04 (inactive),-0.197,1.63 (inactive),1.18 (inactive),1.49
C[C@@]1([C@@H](NC(=O)c2ccc(-c3ccccc3)cc2)c2ccc(Cl)cc2)C[C@H]1C1CCCCC1,-1.28 (inactive),0.284,15.8 (active),3.36 (inactive),-0.0758 (inactive),1.11 (inactive),-0.216,-0.75 (inactive),0.205 (inactive),0.644
COc1cc(C(O)C2C=CC3C(=O)NC(=O)C3N2Nc2ccccn2)cc(OC)c1OC (stereo not given),-1.57 (inactive),0.19,0.0115 (inactive),0.297 (inactive),-0.928 (inactive),0.409 (inactive),-1.21,-1.42 (inactive),-3.26 (inactive),-2.9
NC(=O)N1C(=O)C2C(C1=O)C1C=C(c3ccc(CO)cc3)C2C(c2cccs2)N1Cc1cccc(OC(F)(F)F)c1 (stereo not given),-3.19 (inactive),0.424,3.08 (inactive),-0.687 (inactive),0.195 (inactive),-1.98 (inactive),2.65,-1.02 (inactive),-1.22 (inactive),-1.25
C=C(C(=O)CC[C@@H](OC(=O)c1cccnc1)c1ccccc1OCCO)C(C)C,0.151 (inactive),0.106,15.1 (active),2.08 (inactive),0.759 (inactive),0.601 (inactive),0.149,-0.551 (inactive),-0.118 (inactive),-1.34
OCCCC1=CC(c2cccs2)N(Cc2cc3c(cc2Br)OCO3)CC1 (stereo not given),-1.3 (inactive),0.187,5.53 (inactive),0.887 (inactive),-0.281 (inactive),0.625 (inactive),-0.684,-0.283 (inactive),-0.294 (inactive),-0.768
COCCOC(=O)N1C(=O)[C@@]2(c3cc(C#Cc4ccc(OC)cc4)ccc31)[C@H](c1ccc(OCCO)cc1)N1[C@H](c3ccccc3)[C@H](c3ccccc3)OC(=O)[C@H]1[C@@H]2C(=O)N1CCN(c2ncccn2)CC1,-0.0791 (inactive),0.042,5.07 (inactive),2.39 (inactive),0.738 (inactive),1.17 (inactive),-0.451,0.938 (inactive),-1.34 (inactive),0.656
C=CC[C@@]12N=C(c3ccc(OCCCO)cc3)O[C@@H]1c1ccccc1N(C)C2=O,1.12 (inactive),0.349,33.2 (active),32.3 (active),2.02 (inactive),3.46 (inactive),0.368,-2.99 (inactive),-0.963 (inactive),-1.85
C=CC1(C(=O)OC)CC=C(C(=O)OC)CC1 (stereo not given),0.2 (inactive),0.0262,0.655 (inactive),-0.87 (inactive),-1.3 (inactive),-1.96 (inactive),0.674,0.379 (inactive),-0.389 (inactive),-0.0703
CCOC(=O)C[C@H]1[C@H](OC(=O)c2ccc(C(=O)c3ccccc3)cc2)[C@@H](NC(=O)c2ccccc2)c2cc(OCCCO)ccc2N1C(=O)Cc1ccc(OC)cc1,-0.126 (inactive),-0.185,3.37 (inactive),0.656 (inactive),-0.391 (inactive),0.259 (inactive),-0.0114,0.924 (inactive),0.983 (inactive),1.45
